According to PubChem BioAssay (NCI):
The panel holds about 79,000 compounds, 15% with a hit somewhere; the sample as a whole holds those more often. Values without a mark were called inactive. Calls of active or inactive are those of the source. Rule as the data show it: active = growth inhibition above about 70%; inactive = the rest.

How the values were obtained:
[1] = NCI Yeast Anticancer Drug Screen. Data for the rad50 strain (AID 155);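 also: 0% = growth of vehicle-only cultures of the same strain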; settings: S. cerevisiae rad50 strain growth inhibition; at 50.0 µM; hits give high values
Method in brief: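 Genetically altered yeast (DNA repair pathway); compound treatment; growth inhibition vs vehicle ctrl.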

[2] = NCI Yeast Anticancer Drug Screen. Data for the mec2-1 strain (AID 157); settings: S. cerevisiae mec2-1 strain, at 50.0 µM, hits give high values
Method in brief: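 Readout is yeast growth inhibition, normalised to vehicle-treated controls, in the mec2-1 strain exposed to compound.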

[3] = NCI Yeast Anticancer Drug Screen. Data for the sgs1 mgt1 strain (AID 161);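 also: 0% = growth of cultures given vehicle only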; settings: S. cerevisiae sgs1 mgt1 strain, at 50.0 µM, hits give high values
Method in brief: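 Percent growth inhibition was derived by comparing compound-exposed mutant yeast with vehicle-exposed cultures. The strain carries alterations in DNA damage repair.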

[4] = NCI Yeast Anticancer Drug Screen. Data for the cln2 rad14 strain (AID 165);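 also: 0% = growth equal to vehicle treated cultures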; settings: S. cerevisiae cln2 rad14 strain, at 50.0 µM, hits give high values
Method in brief: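 Relative to vehicle controls, growth inhibition of compound-treated cln2 rad14 yeast was recorded.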

[5] = NCI Yeast Anticancer Drug Screen. Data for the bub3 strain (AID 167); settings: S. cerevisiae bub3 mutant strain, at 50.0 µM, hits give high values
Method in brief: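 Yeast carrying a defined mutation is treated with each compound, and growth is compared with that of vehicle-exposed cells to give inhibition.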

[6] = NCI Yeast Anticancer Drug Screen. Data for the mlh1 rad18 strain (AID 175); settings: S. cerevisiae mlh1 rad18 strain growth inhibition; at 50.0 µM; hits give high values
Method in brief: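 Test agents were incubated with a yeast strain of defined genotype (DNA damage repair defect). Inhibition of growth was derived by comparison with vehicle-exposed cultures.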

SMILES | growth inhibition [1] | growth inhibition [2] | growth inhibition [3] | growth inhibition [4] | growth inhibition [5] | growth inhibition [6]
C1CCCCCC2=C(CCCC1)CCCO2 | 7.4% | -7.5% | 2.35% | -19.3% | 10.2% | 0.2%
COc1cc2c(cc1OC)C1Cc3ccc(OC)c(OC)c3C[N+]1([O-])CC2 (configuration not stated) | -24.9% | -16.8% | -6.95% | 9.6% | -15.6% | -3.2%
CC1=COC2(CC1)OC1CC3C4CCC5CC(O)CCC5(C)C4CCC3(C)C1C2C (configuration not stated) | 72.5% (active) | 60% | 87.3% (active) | 45.5% | 39.5% | 83% (active)
COCn1cnc2c(ccn2C2OC(CO)C(O)C2O)c1=O (configuration not stated) | -25.4% | 0% | -8.9% | -2.1% | 4% | 4.55%
Cc1ccc(C(=O)/C=C(\C(=O)c2ccccc2)c2ccccc2)cc1C | 12.5% | 14.8% | 1.85% | 11.7% | 11.3% | 9.65%
CC1(C)CCC2(C)CC=C3C(C)(CCC4C3(C)CCC3C(C)(C)C(O)CCC43C)C2C1 (configuration not stated) | 0.9% | -4.2% | -23.2% | -10.3% | -18% | -10.4%
O=C(OCc1ccccc1CN1CCCC1)c1cccc(Cl)c1 | 2.8% | -3.75% | -8.1% | -7.2% | 8.35% | 2.65%
C#CCC[N+](C)(C)C | -0.75% | -12.5% | -5.2% | 11.2% | -7.45% | 4.55%
Cc1ccc(SCc2ccc(Cl)cc2)nn1 | 4.05% | 0.3% | -1.65% | -13.8% | 26.8% | -5%
COC(=O)c1nc(N)[nH]c(=O)c1CCCCCc1c(C(=O)OC)nc(N)[nH]c1=O | -4.8% | -0.15% | -9.2% | 6.5% | -0.3% | -17.6%
Cc1nnnn1-c1ccc2ccccc2c1 | -24.8% | -24% | -6.8% | -20.6% | -0.05% | 4.45%
O=[N+]([O-])c1cccc(CC(=S)N2CCOCC2)c1 | 14.4% | -3.8% | -8.9% | -39.8% | -2.3% | 6.6%
COc1ccc(Nc2nc(C#N)c(N)s2)cc1 | 3.75% | -12.6% | -0.15% | -0.2% | -27% | -9.5%
CC(C)(C)C([O-])=C1C(=O)c2ccccc2C1=O.CC(C)(C)C([O-])=C1C(=O)c2ccccc2C1=O.CC[O-].CC[O-].[Ti+4] | 20.1% | 47.1% | 57.4% | 47.3% | 59.2% | 46.2%
O=C(O)CN1CCN(CC(=O)O)CCN(CC(=O)O)CCN(CC(=O)O)CC1 | -7.95% | -0.55% | 2.9% | -17.6% | 20.4% | 21.6%
CO/N=C(\C(=O)OC(=NC1CCCCC1)NC1CCCCC1)c1csc(NC(c2ccccc2)(c2ccccc2)c2ccccc2)n1 | -5.15% | -7.85% | -5.4% | -7.8% | -0.3% | -6.5%
C=CCNC(=O)c1ccc[n+](CC(=O)Nc2ccccc2)c1 | 1% | -9.75% | -1.1% | 9.8% | 2.3% | -7.6%
CC[N+](C)(C)CC(O)(O)C(F)F | -28.1% | -32.7% | -17.1% | 2.25% | -26.8% | -16.2%
COc1ccc(OC(C)C(=O)O)cc1 (configuration not stated) | 13.2% | 10.5% | 3.5% | -31.5% | 13.3% | 6.25%

SMILES | growth inhibition [1] | growth inhibition [2] | growth inhibition [3] | growth inhibition [4] | growth inhibition [5] | growth inhibition [6]
c1ccc2c(c1)[nH]c1c2ncc2[nH]c3ccccc3c21 | -2.7% | 2.85% | -7.35% | -60.2% | -1.8% | 7.25%
CC1=[N+]([O-])C2(CCCC2)N(O)C1(C)C | -13.8% | -0.7% | 9.7% | 19.5% | -6.25% | 12.8%
C[C@H](CCC(=O)O[C@@H]1CC[C@@]2(C)C(CC[C@H]3[C@@H]4CC[C@H]([C@H](C)CCc5nc6ccccc6[nH]5)[C@@]4(C)CC[C@@H]32)C1)[C@H]1CC[C@H]2[C@@H]3CCC4C[C@H](O)CC[C@]4(C)[C@H]3CC[C@]12C (some centres not stated) | 5.8% | -2.55% | -16.4% | 11.3% | 6.2% | -6.05%
CCN(CC)CCN1C(=O)C(=O)N(c2cccc3ccccc23)C1=O | -26.9% | -15.7% | -14.9% | -14.2% | -31.9% | -10.2%
CCOC(=O)CC[Si](CC)(CC)CC | 0.25% | -13.8% | 1.7% | -28.5% | -15.3% | -1.45%
CN(C)CCNc1ccc2nnn3c4ccccc4c(=O)c1c23 | 32.5% | 7.45% | 11.2% | 29.7% | 3% | 25.5%
C[n+]1ccccc1/C=C/c1ccc([N+](=O)[O-])cc1 | 9% | 5.8% | 13.2% | -10.3% | -1.8% | 6.3%
CC(=O)NS(=O)(=O)c1ccc(NC(=O)COC(=O)c2cccc3c(=O)c4ccccc4[nH]c23)cc1 | -33.1% | 5% | -48.6% | 7.1% | -28.6% | -23.6%
c1ccc(-c2ccc3ncccc3c2)cc1 | -17.9% | 3.5% | 5.05% | -34.4% | -0.4% | 2.3%
C=Cc1ccc(-c2ccccc2)cc1 | 7.1% | -14.7% | -25.5% | -43.2% | -5.8% | -0.65%
CC(C)(C)N1CC(C(O)c2ccccc2)C1c1ccccc1 (configuration not stated) | -8.05% | 0.25% | -17.2% | -13.6% | -11.4% | -2.5%
COc1nc2n[nH]nc2c(=O)n1C | -5.75% | -10.8% | -13.1% | 13.7% | -5.1% | -21.6%
C=CN1C(=O)c2ccccc2C1=O | -12.8% | -12.4% | -8.95% | 6.3% | -6.5% | -24%
C[C@H]1S[C@H](c2c(F)cccc2F)n2c1nc1ccccc12 | 9.5% | -10.6% | 43.8% | -0.25% | 26.6% | 35%
CC(=O)OCCC1CC2c3[nH]c4ccccc4c3CCN2C1=O (configuration not stated) | -3.85% | -7% | 15.9% | 0.85% | 10.7% | -22.1%
Nc1ccc(-c2ccc(Nc3cc(S(=O)(=O)O)c(N)c4c3C(=O)c3ccccc3C4=O)cc2)c(S(=O)(=O)O)c1 | -23.9% | 14.8% | -32.5% | 8.45% | -38.1% | -9.05%
CC1=CC(/C=C(\C)CCCc2ccoc2)C2(OC(=O)C(C)=C2O)[C@H]2C1CC[C@@H]2C (some centres not stated) | 49.9% | 58.3% | 53.5% | 66% | 55.5% | 54.9%
Cc1ccc2c(c1)CN(C)c1ccc(C)cc1CN2C | 17.4% | -11.8% | 22.9% | 21.8% | 9.65% | 31.1%
